In PubChem BioAssay (NCATS):
Results filed as inconclusive are left out. Activity calls are given as the source filed them. Calls follow the shape of the dose curve; as a rule, active = well fitted curve in the direction sought with a large enough effect; inconclusive = small, poorly fitted or top-dose-only effect, or another doubt; inactive = no such curve, though single readings can be large; an effect the other way counts as inactive or inconclusive.

Assays:
HACAT = assay: qHTS assay to identify novel small-molecules to repurpose for Merkel cell carcinoma treatment (AID 1296009); settings: MCC and control cell lines, CellTiter-Glo viability, 72 h; at 44.8 µM (top of the series) unless noted; also: nearly all actives have a fitted effect of over 60% in size
Summary of the method: (§1)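 Dose-response viability screen; 72 hr exposure at 37 degree celsius; CellTiter-Glo added, 10 min room temperature, luminescence read; RLUs scaled between no-cell and DMSO wells.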

NIH3T3 = assay: as above; settings: MCC and control cell lines, CellTiter-Glo viability, 72 h; at 44.8 µM (top of the series) unless noted
Summary of the method: as §1

C33A = assay: Primary qHTS to identify gynecologic anti-cancer compounds using libraries of approved drugs and bioactive compounds (AID 1345084); settings: Gynecologic cancer cell panel viability, ATPlite luminescence, 48 h; series mostly up to 57.5 µM; also: % is scaled to controls: 0 for no effect and ±100 for the full control effect; nearly all actives have a fitted effect of over 55% in size
Summary of the method: (§2)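 Measured: luminescence after ATPlite addition (15 min, RT). Exposure: 48 h, 37 C, 5% CO2.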

CAOV3 = assay: as above; settings: Gynecologic cancer cell panel viability, ATPlite luminescence, 48 h; series mostly up to 57.5 µM
Summary of the method: as §2

CASKI = assay: as above; settings: Gynecologic cancer cell panel viability, ATPlite luminescence, 48 h; series mostly up to 57.5 µM
Summary of the method: as §2

Es-2 = assay: as above; settings: Gynecologic cancer cell panel viability, ATPlite luminescence, 48 h; series mostly up to 57.5 µM
Summary of the method: as §2

HeLa = assay: as above; settings: Gynecologic cancer cell panel viability, ATPlite luminescence, 48 h; series mostly up to 57.5 µM
Summary of the method: as §2

Hek293T = assay: as above; settings: Gynecologic cancer cell panel viability, ATPlite luminescence, 48 h, control line for the selectivity index; series mostly up to 57.5 µM
Summary of the method: as §2

JEG-3 = assay: as above; settings: Gynecologic cancer cell panel viability, ATPlite luminescence, 48 h; series mostly up to 57.5 µM
Summary of the method: as §2

OV90 = assay: as above; settings: Gynecologic cancer cell panel viability, ATPlite luminescence, 48 h; series mostly up to 57.5 µM
Summary of the method: as §2

PA-1 = assay: as above; settings: Gynecologic cancer cell panel viability, ATPlite luminescence, 48 h; series mostly up to 57.5 µM
Summary of the method: as §2

Tov-21-G = assay: as above; settings: Gynecologic cancer cell panel viability, ATPlite luminescence, 48 h; series mostly up to 57.5 µM
Summary of the method: as §2

Tov112D = assay: as above; settings: Gynecologic cancer cell panel viability, ATPlite luminescence, 48 h; series mostly up to 57.5 µM
Summary of the method: as §2

SKOV3 = assay: as above; settings: Gynecologic cancer cell panel viability, ATPlite luminescence, 48 h; series mostly up to 57.5 µM
Summary of the method: as §2

OC[C@@]1(O)CO[C@@H](OC[C@H]2O[C@@H](OCc3ccccc3)[C@H](O)[C@@H](O)[C@@H]2O)[C@@H]1O
inactive: outcome (HACAT) inactive [at 17.4 µM] | outcome (NIH3T3) inactive [at 17.4 µM] | Potency (C33A) | Potency (CAOV3) | outcome (CASKI) | Potency (Es-2) | Potency (HeLa) | Potency (Hek293T) | Potency (JEG-3) | Potency (OV90) | Potency (PA-1) | Potency (Tov-21-G) | Potency (Tov112D)

CC1=C2CC(O)(C(C)(C)O)C(O[C@@H]3O[C@H](CO)[C@@H](O)[C@H](O)[C@H]3O)CC(C)C2CC1=O (stereo partly specified)
inactive: outcome (HACAT) inactive [at 17.4 µM] | outcome (NIH3T3) inactive [at 17.4 µM] | Potency (C33A) | Potency (CAOV3) | outcome (CASKI) | Potency (Es-2) | Potency (HeLa) | Potency (Hek293T) | Potency (JEG-3) | Potency (OV90) | Potency (PA-1) | Potency (SKOV3) | Potency (Tov-21-G) | Potency (Tov112D)

COC(=O)C1=CO[C@@H](O[C@@H]2O[C@H](CO)[C@@H](O)[C@H](O)[C@H]2O)[C@@H]2[C@@H](C)[C@@H](O)C(O)[C@H]12 (stereo partly specified)
inactive: outcome (HACAT) inactive [at 17.4 µM] | outcome (NIH3T3) inactive [at 17.4 µM] | Potency (C33A) | Potency (CAOV3) | outcome (CASKI) | Potency (Es-2) | Potency (HeLa) | Potency (Hek293T) | Potency (JEG-3) | Potency (OV90) | Potency (PA-1) | Potency (Tov-21-G) | Potency (Tov112D)

CC1(C)C[C@@H]2[C@H](C1)[C@@]1(C)C[C@]13C(O)OC[C@]3(O)[C@H]2O (stereo partly specified)
inactive: outcome (HACAT) | outcome (NIH3T3) | Potency (C33A) | Potency (CAOV3) | outcome (CASKI) | Potency (Es-2) | Potency (HeLa) | Potency (Hek293T) | Potency (JEG-3) | Potency (OV90) | Potency (PA-1) | Potency (SKOV3) | Potency (Tov-21-G) | Potency (Tov112D)

CC1CCC2(C(=O)O)CCC3(C)C(=CCC4C5(C)C[C@@H](O)[C@@H](O)C(C)(CO)C5CCC43C)C2C1(C)O (stereo partly specified)
inactive: outcome (HACAT) inactive [at 17.4 µM] | outcome (NIH3T3) inactive [at 17.4 µM] | Potency (C33A) | Potency (CAOV3) | outcome (CASKI) | Potency (Es-2) | Potency (HeLa) | Potency (Hek293T) | Potency (JEG-3) | Potency (OV90) | Potency (PA-1) | Potency (Tov-21-G) | Potency (Tov112D)

CCC(C)C1NC(=O)C2C(C)CCN2C(=O)C(CC(O)CO)OC(=O)CCNC(=O)C(C)N(C)C(=O)C(C(C)C)N(C)C1=O (stereo unspecified)
inactive: outcome (HACAT) inactive [at 17.4 µM] | outcome (NIH3T3) inactive [at 17.4 µM] | Potency (C33A) | Potency (CAOV3) | outcome (CASKI) | Potency (Es-2) | Potency (HeLa) | Potency (Hek293T) | Potency (JEG-3) | Potency (OV90) | Potency (PA-1) | Potency (Tov-21-G) | Potency (Tov112D)

COc1cc(CO)cc(OC)c1O[C@@H]1O[C@H](CO)[C@@H](O)[C@H](O)[C@H]1O
inactive: outcome (HACAT) | outcome (NIH3T3) | Potency (C33A) | Potency (CAOV3) | outcome (CASKI) | Potency (Es-2) | Potency (HeLa) | Potency (Hek293T) | Potency (JEG-3) | Potency (OV90) | Potency (PA-1) | Potency (Tov-21-G) | Potency (Tov112D)

C[C@@H]1C[C@@H](O)[C@@]2(CO)C(CO)=CCC[C@@H]2[C@@]12C[C@@H](c1ccoc1)OC2=O
inactive: outcome (HACAT) | outcome (NIH3T3) | Potency (C33A) | Potency (CAOV3) | outcome (CASKI) | Potency (Es-2) | Potency (HeLa) | Potency (Hek293T) | Potency (JEG-3) | Potency (OV90) | Potency (PA-1) | Potency (SKOV3) | Potency (Tov-21-G) | Potency (Tov112D)

CC1(C)CC[C@]2(C(=O)O[C@@H]3O[C@H](CO[C@@H]4O[C@H](CO[C@@H]5O[C@H](CO)[C@H](O)[C@H](O)[C@H]5O)[C@@H](O)[C@H](O)[C@H]4O)[C@@H](O)[C@H](O[C@@H]4O[C@H](CO)[C@@H](O)[C@H](O)[C@H]4O)[C@H]3O)[C@H](O)C[C@]3(C)C(=CCC4[C@@]5(C)CC[C@H](O[C@@H]6OC[C@@H](O)[C@H](O)[C@H]6O)[C@@](C)(C(=O)O)C5CC[C@]43C)[C@@H]2C1 (stereo partly specified)
inactive: outcome (HACAT) inactive [at 9.27 µM] | outcome (NIH3T3) inactive [at 9.27 µM] | activity change, negative = cytotoxicity (C33A) 12.5% [at 6.55 µM] | activity change, negative = cytotoxicity (CAOV3) 1.69% [at 6.55 µM] | activity change, negative = cytotoxicity (CASKI) -1.12% [at 6.55 µM] | activity change, negative = cytotoxicity (Es-2) -9.51% [at 6.55 µM] | activity change, negative = cytotoxicity (HeLa) 2.81% [at 6.55 µM] | activity change, negative = cytotoxicity (Hek293T) -1.44% [at 6.55 µM] | activity change, negative = cytotoxicity (JEG-3) -1.76% [at 6.55 µM] | activity change, negative = cytotoxicity (OV90) 12% [at 6.55 µM] | activity change, negative = cytotoxicity (PA-1) 14% [at 6.55 µM] | activity change, negative = cytotoxicity (Tov-21-G) 9.11% [at 6.55 µM] | activity change, negative = cytotoxicity (Tov112D) 3.01% [at 6.55 µM]

CCCCNc1nc(N)c2[nH]c(=O)n(Cc3ccc(OCCN(C)C)nc3)c2n1
inactive: outcome (HACAT) | outcome (NIH3T3) inactive; activator | Potency (C33A) | Potency (CAOV3) | outcome (CASKI) | Potency (Es-2) | Potency (HeLa) | Potency (Hek293T) | Potency (JEG-3) | Potency (OV90) | Potency (PA-1) | Potency (Tov-21-G) | Potency (Tov112D)

CC1(C)CC[C@]2(C(=O)O)CC[C@]3(C)C(=CCC4[C@@]5(C)CC[C@H](O[C@@H]6O[C@H](C(=O)O)[C@@H](O)[C@H](O[C@@H]7O[C@H](CO)[C@H](O)[C@H](O)[C@H]7O)[C@H]6O[C@@H]6O[C@H](CO)[C@@H](O)[C@H](O)[C@H]6O)C(C)(C)C5CC[C@]43C)[C@@H]2C1 (stereo partly specified)
inactive: outcome (HACAT) inactive [at 4.96 µM] | outcome (NIH3T3) inactive [at 4.96 µM] | activity change, negative = cytotoxicity (C33A) 4.15% [at 6.55 µM] | activity change, negative = cytotoxicity (CAOV3) 0.251% [at 6.55 µM] | activity change, negative = cytotoxicity (CASKI) 11.8% [at 6.55 µM] | activity change, negative = cytotoxicity (Es-2) -0.476% [at 6.55 µM] | activity change, negative = cytotoxicity (HeLa) -1.9% [at 6.55 µM] | activity change, negative = cytotoxicity (Hek293T) -0.735% [at 6.55 µM] | activity change, negative = cytotoxicity (JEG-3) 4.16% [at 6.55 µM] | activity change, negative = cytotoxicity (OV90) 8.65% [at 6.55 µM] | activity change, negative = cytotoxicity (PA-1) 2.41% [at 6.55 µM] | activity change, negative = cytotoxicity (Tov-21-G) -6.57% [at 6.55 µM] | activity change, negative = cytotoxicity (Tov112D) -3.27% [at 6.55 µM]
